Test results reported in the supplement of paper PMC10477191.
± gives the standard deviation of the averaged measurements.

Test system: Drosophila virilis antennal basiconic sensillum AB9
Experiment: odor-evoked OSN spike response (post minus pre-stimulus); higher = stronger neuronal excitation
Settings: odor dilution: 10^-4
Procedure: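 Single sensillum recordings from antennal basiconic sensilla of D. virilis. A 500 ms pulse of odorant (10^-4 in mineral oil or DMSO) was delivered; the response is the change in spike frequency between the 1 s pre- and post-stimulus windows (spikes/s).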

Row | SMILES | odor-evoked OSN spike response [spikes/s]
1 | CC(C)=O [acetone] | 93.7 ± 30
